Screen size: about 1,500 compounds; about 160 (11%) were called active. No stated cut-off is given here; in the data, active means inhibition above about 60%; inactive means the rest. Only a sample is shown.

From PubChem BioAssay AID651954 (NMMLSC, 2012) come the findings set out here.

The assay is described as follows: blockers of LAMP-1 surface exposure, TALL-104 – TALL-104 cells, flow cytometry, Cherry Pick01, confirmation (AID 651954).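 Further: 0% = stimulated vehicle wells and 100% = unstimulated wells.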 To be noted: LAMP-1 externalization, at 10 µM, active compounds read high, stimulated with PMA plus thapsigargin. Background: A flow cytometer gives signals particle by particle.
On to `CCCC(C(=O)n1nc(C)cc1C)C(NS(=O)(=O)c1ccc(C)cc1)c1ccccc1` (stereo unspecified), for which the inhibition was 1.32% (inactive).

In the case of `Cc1cccc(-c2nc3ccc(C(=O)NCCN4CCN(C)CC4)cc3nc2-c2cccc(C)c2)c1`, the inhibition was 2.79% (inactive).

Regarding `CS(=O)(=O)N(Cc1ccc(Cl)cc1)c1ccc(C(=O)NCCSCc2ccco2)cc1`, the inhibition is 17.9% (inactive).

On to `COc1ccc(-c2cn[nH]c2-c2ccc(OC)cc2)cc1`, for which the inhibition is 2.16% (inactive).

For `CC(CC(=O)Nc1cc(C(F)(F)F)ccc1Cl)c1ccccc1` (stereo unspecified), the inhibition is 0.82% (inactive).

With `CCCCc1ccc(NC(=S)NCCCN2CCOCC2)cc1`, the inhibition is -11.7% (inactive).

Take `Cc1nc(-c2ccc(Cl)cc2)sc1C1(C)CC(c2ccc(Br)cc2)=NO1` (stereo unspecified): the inhibition is -3.75% (inactive).

Take `COc1ccc(Oc2cn[nH]c2-c2ccc(OC)cc2O)cc1`: the inhibition is -11.7% (inactive).

On to `COc1ccc(CCNCc2c(-c3ccccc3)n(C)c3ccccc23)cc1`, for which the inhibition is 6.74% (inactive).

In the case of `Oc1ccccc1-c1cc(-c2ccc(Cl)cc2)n[nH]1`, the inhibition was -11.6% (inactive).

Turning to `O=C(Nc1ccccc1)c1cccnc1Nc1ccccc1`, the inhibition was -4% (inactive).

Consider `COc1ccc2sc(-c3ccc(N(C)C)cc3)c(-c3ccc4cc[nH]c4c3)c2c1`, for which the inhibition is -13.7% (inactive).

Turning to `Cc1ccc(-c2ccnc3nc(Sc4ncc(C(F)(F)F)cc4Cl)nn23)cc1`, the inhibition is -4.56% (inactive).

Take `COc1ccc(-c2cc(NC=O)c3ncc(-c4ccccc4)n3c2)cc1OC`: the inhibition is 80.3% (active).

For the compound `OCCNc1nc(Nc2ccc(Cl)c(Cl)c2)nc2ccccc12`, the inhibition is -11.3% (inactive).

`CC(C)Cn1cnc2c(SCc3ccc(Cl)cc3)nc(N)nc21`: the inhibition was -12.1% (inactive).

Regarding `CC(C)c1ccccc1OCC(O)CN(CC(O)COc1cccc2ccccc12)C(C)C` (stereo unspecified), the inhibition is 87.3% (active).

In the case of `COc1ccc(CC(N)c2csc(NC(=O)Nc3ccc(C(C)C)cc3)n2)cc1` (stereo unspecified), the inhibition was 11.2% (inactive).

`CCN1C(=O)[C@H]2[C@@H](c3ccc(-c4ccc(F)cc4)cc3)N[C@@](Cc3ccccc3)(C(=O)OC)[C@H]2C1=O`: the inhibition is -2.41% (inactive).

For the compound `Cc1ccc(NC(=O)c2cc(-c3ccc(C)o3)nc3ccccc23)nc1`, the inhibition is -10.9% (inactive).

Regarding `COc1cccc(NC(=O)C2C(c3ccccc3)C2(Cl)Cl)c1` (stereo unspecified), the inhibition is 0.14% (inactive).

`O=C(NCc1ccccc1)C(c1ccccc1)N(C(=O)c1csnn1)c1ccc(F)cc1` (stereo unspecified): the inhibition was -12.2% (inactive).

As for `CCCCC[C@H](C)N1C[C@@H](COCc2ccccc2)Oc2cc(N3CC[C@@H](N(C)C)C3)ccc2S1(=O)=O`, the inhibition was 16.6% (inactive).

In the case of `Nc1c(C(=O)c2cccs2)sc2nsc(SCCN3CCCCC3)c12`, the inhibition was 22% (inactive).

Regarding `CN(c1ccccc1)S(=O)(=O)c1ccc(C(=O)NCCc2ccccc2)cc1`, the inhibition was -3.54% (inactive).

On to `COc1ccc(-c2oc3ncnc(NCCCO)c3c2-c2ccc(OC)cc2)cc1`, for which the inhibition was -0.03% (inactive).

For `COc1ccccc1CN1CCN(C(c2ccccc2)c2ccccc2)CC1`, the inhibition was -12.1% (inactive).

As to `Cn1sc(=O)c2cc(S(=O)(=O)NC3CC3)ccc21`, the inhibition was 79.8% (active).

Consider `COc1ccc(-c2csc(Nc3ccc(O)cc3)n2)cc1`, for which the inhibition was -6.12% (inactive).

As for `COc1cccc(COc2ccc(N(C)S(=O)(=O)c3ccccc3)cc2)c1`, the inhibition was -7.06% (inactive).

As to `CCOC(=O)C1(CCOc2ccccc2)CCN(Cc2cc(OC)c(O)cc2Cl)CC1`, the inhibition is -6.73% (inactive).

For the compound `COc1ccccc1N1CCN(c2ncnc3sc(C)c(-c4ccccc4)c23)CC1`, the inhibition is -3.66% (inactive).

On to `COc1ccc(-c2cc(C(=O)N(C)Cc3ccccc3)c3ccccc3n2)cc1`, for which the inhibition is -6.15% (inactive).

For `COc1ccccc1C1=Nc2cccc3cccc(c23)N1`, the inhibition is -15.4% (inactive).

For the compound `Cc1oc(-c2ccccc2Cl)[n+]([O-])c1C`, the inhibition was -3.08% (inactive).

`COc1cccc(CN(C)CC(O)COC(c2ccccc2)c2ccccc2C)c1` (stereo unspecified): the inhibition is -4.22% (inactive).

Regarding `COc1ccc(CCNC(=O)C2CC3Cn4c(nc5cc(C)c(C)cc54)C3N2C)cc1` (stereo unspecified), the inhibition is -13.9% (inactive).

As for `O=C(NC(=O)c1ccccc1N1CCCCC1)Nc1ccc(Br)cc1`, the inhibition was -13.3% (inactive).

For the compound `CCOC(=O)C1(CCOc2ccccc2)CCN(Cc2ccc(C#CCCO)cc2)CC1`, the inhibition is -4.45% (inactive).

`O=C(Nc1ccc(Cl)cc1)Nc1nnc(/C=C/c2ccccc2)s1`: the inhibition was -2.86% (inactive).

As to `CN(C)CCNC(=O)c1ccc(-c2cn3c(-c4ccc(Oc5ccccc5)cc4)cnc3cn2)cc1`, the inhibition was 87.2% (active).

As for `CN1CCN(C2Cc3ccc(Cl)cc3Sc3ccc(F)cc32)CC1` (stereo unspecified), the inhibition is 15% (inactive).

Turning to `COc1cccc(CNc2nc(C(F)(F)F)nc3ccccc23)c1`, the inhibition is -14.3% (inactive).

As to `COc1cccc(CNc2nc(NCc3ccccc3OC)nc3ccsc23)c1`, the inhibition is 35.8% (inactive).

Turning to `COC(=O)[C@H](Cc1ccccc1)NC(=O)[C@@H]1C[C@H]1[C@@H](NC(=O)OCc1ccccc1)c1ccccc1`, the inhibition is 48% (inactive).

Take `CC(=O)C[C@@H](O)CC(=O)[C@H]1OC(=O)CCCCCCc2ccccc21`: the inhibition was -13.1% (inactive).

Turning to `Cc1cccc(N2CCC(NCc3c(C(=O)N4CCCCC4)nc4c(C)cccn34)CC2)c1`, the inhibition was -4.45% (inactive).

Consider `CC(=O)Nc1ccc(-c2csc(NC(=O)Nc3ccccc3)n2)cc1`, for which the inhibition is 55.2% (inactive).

On to `CCCC(=O)Nc1nc2ccc(NC(=O)c3c(F)c(F)c(OC)c(F)c3F)cc2s1`, for which the inhibition was -1.52% (inactive).

Regarding `Cc1cccc2sc(N(CCCN(C)C)C(=O)CCS(=O)(=O)c3ccccc3)nc12`, the inhibition is 7.86% (inactive).

On to `COc1ccc(OC)c(NC(=O)CN(C)CCOc2ccc(Br)cc2)c1`, for which the inhibition was -14.9% (inactive).

For `C=CCn1c(SCc2csc(C)n2)nc2scc(-c3ccc(C)o3)c2c1=O`, the inhibition is -12.8% (inactive).

On to `O=S(=O)(Nc1ccc(O)c2ccccc12)c1ccc(OC(F)(F)F)cc1`, for which the inhibition is -11.4% (inactive).

Turning to `COc1cccc(CN(C)CC2CCCN(CCc3ccc(Cl)cc3)C2)c1OC` (stereo unspecified), the inhibition was -10.6% (inactive).

As for `Cc1cccc(N(CC(=O)Nc2ccc(-c3nc4ccc(C)cc4s3)cc2)S(C)(=O)=O)c1`, the inhibition is 29% (inactive).

Regarding `COc1ccc(C2CC(c3cccs3)=NN2c2nc(C)c(C(C)=O)s2)cc1OC` (stereo unspecified), the inhibition was 73.4% (active).

With `O=C(COc1ccc(Cl)cc1)N1CCN(c2cccc(C(F)(F)F)c2)CC1`, the inhibition was 5.85% (inactive).

As to `CCOc1ccc(Cl)cc1-c1cc(C(=O)NCc2cccs2)[nH]n1`, the inhibition was 66.4% (active).

As for `O=S(=O)(c1ccccc1)N(Cc1cccc(F)c1)c1ccccc1`, the inhibition was -7.22% (inactive).

As for `Cc1cnc(C(=O)OCc2c(C)cc(C(C)(C)C)cc2C)cn1`, the inhibition is -3.52% (inactive).

Regarding `CC1CCN(c2ccc([N+](=O)[O-])cc2C(N)=O)CC1`, the inhibition is -4.56% (inactive).

On to `Brc1ccccc1C1Nc2cccc3cccc(c23)N1`, for which the inhibition is 106% (active).

Consider `CCOC(=O)C1(C)CCCN(C(=O)c2ccc(F)c(Cl)c2)C1` (stereo unspecified), for which the inhibition is -12.7% (inactive).

Consider `CS(=O)(=O)N(CC(O)Cn1c2ccccc2c2ccccc21)c1cccc2ccccc12` (stereo unspecified), for which the inhibition was 5.69% (inactive).

In the case of `CCc1ccc(-c2cc3c(=O)n(CC(=O)NCCCN4CCN(Cc5ccccc5)CC4)nc(C)n3n2)cc1`, the inhibition was 34.9% (inactive).

`Cc1ccccc1CN1C[C@@H]2C[C@@H](c3cn(C)nc3-c3ccccc3)N3CCC[C@@]23C1=O`: the inhibition is -13.4% (inactive).

What is called inhibition is the change of the read-out against control, counted positive when it falls.
